Screens: PubChem BioAssay, Broad Institute
MLL AF4-AF9 inh: inhibitors of human MLL-AF4/AF9 interaction. P42568. AID 651704. AlphaScreen, biotin-AF4 peptide binding to FLAG-AF9. 0.47% of 350,000 active. inhibition, % at 10 µM;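 active = every replicate reaching a set inhibition limit, whatever the replicate mean, cut at about 25% in these data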;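 note: 0% = plate neutral control median and 100% = total signal loss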
Target sequence (P42568 whole entry, looked up): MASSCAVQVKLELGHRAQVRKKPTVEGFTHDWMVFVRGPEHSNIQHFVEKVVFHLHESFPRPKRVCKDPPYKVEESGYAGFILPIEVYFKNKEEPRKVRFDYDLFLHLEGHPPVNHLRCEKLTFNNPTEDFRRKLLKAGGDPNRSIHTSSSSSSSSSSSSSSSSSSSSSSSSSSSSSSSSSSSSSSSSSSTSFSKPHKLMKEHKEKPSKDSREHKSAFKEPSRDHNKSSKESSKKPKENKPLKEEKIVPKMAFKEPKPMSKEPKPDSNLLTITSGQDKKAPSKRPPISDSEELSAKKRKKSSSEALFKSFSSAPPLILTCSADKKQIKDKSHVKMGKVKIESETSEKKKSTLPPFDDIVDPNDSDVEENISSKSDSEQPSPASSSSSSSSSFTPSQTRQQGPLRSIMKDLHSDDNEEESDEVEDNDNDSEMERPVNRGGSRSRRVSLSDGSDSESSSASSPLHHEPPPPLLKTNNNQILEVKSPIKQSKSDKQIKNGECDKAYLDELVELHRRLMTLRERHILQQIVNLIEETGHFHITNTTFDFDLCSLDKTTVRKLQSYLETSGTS
CASP6 VEID inh: caspase-6 (human) enzyme inhibition. inhibition, % at 12.5 µM. 0.53% of 350,000 active. purified caspase-6, Z-VEID-R110 cleavage fluorescence. AID 686996;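 active = mean inhibition across replicates at least about 35%, with every replicate also reaching that limit, limit read from the data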;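 note: 0% = median of neutral control wells and 100% = no fluorescence left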
NSD2 HMT inh: NSD2 (human) methyltransferase inhibition; inhibition, % at 12.5 µM; NSD2 peptide methylation, AlphaScreen, 120 min; 0.54% of 310,000 active; O96028; AID 743445; in the data active = inhibition above about 50%
RAD52 anneal inh: blocks human RAD52 DNA annealing; P43351; recombinant RAD52 DNA annealing, FRET fluorescence; inhibition, % at 18.7 µM; 0.46% of 360,000 active; AID 651710;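 active = every replicate showing at least 50% inhibition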
miR122 inh: blocks miR-122 activity in Huh7 sensor cells. Huh7 miR-122 Renilla luciferase sensor, 48 h; neutral wells = 0, positive control = 100. activation (reporter increase), % at 12.5 µM. 0.3% of 340,000 active. AID 602342;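 active = mean replicate activation score at least 90 and every replicate individually at or above 90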;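 note: higher luciferase means less miR-122 activity so hits act as miR-122 inhibitors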
Alpha artifact: counter-screen for NSD2 inhibitors: AlphaScreen artifacts; shares compounds with NSD2 HMT inh; AlphaScreen artifact counterscreen, preloaded methylated H4 peptide; AC35, µM (doses to about 10 µM), for inactives: at the highest dose activity change, negative = signal loss; 9.4% of 1,500 active; call rule not given here
An asterisk follows results filed as active; . = not tested or not shown; [ ] = another dose, or the depositor's remark. Sampled rows, rich in hits. Any-hit rate of the full collection: about 1.5%.

SMILES | MLL AF4-AF9 inh | CASP6 VEID inh | NSD2 HMT inh | RAD52 anneal inh | miR122 inh | Alpha artifact
O=C(CC1C(=O)N(c2ccccc2)C(=S)N1c1ccccc1)c1ccc(Br)cc1 (configuration not stated) | 0 | -8 | 50* | -18 | . | 2%
COc1ccc(NC(=O)Nc2ccc3c(c2)[C@H]2C[C@H](CC(=O)NCc4ccccn4)O[C@@H](CO)[C@H]2O3)cc1 | -3 | -1 | . | 19 | 6[16.7 µM] | .
CS(=O)(=O)N1[C@H](C(=O)NC2CCC2)[C@@H](CO)[C@@H]2Cn3c(ccc(-c4cccc(F)c4)c3=O)[C@@H]21 | -2 | -2 | . | -6 | . | .
Cc1ccc(-c2nc(CCNC(=O)c3ccco3)cs2)cc1 | -2 | -9 | -1 | -1 | . | .
CCN1CCCC1CNc1ncnc2c1[nH]c1ccc(Cl)cc12 (configuration not stated) | . | . | 54* | . | -4 | -1%
Cc1nonc1C(=O)N/N=C/c1ccc(O)c(O)c1 | . | . | 4 | . | -5 | .
